# Measured values as given in ChEMBL document CHEMBL1961873, “Compounds: GSK PKIS; Assays: Nanosyn kinase panel” (2012).
# Key:
# [1] = target: Mitogen-activated protein kinase 3 (Homo sapiens) (UniProt P27361); conditions: at 1 µM;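 further: values are mean percent inhibition of MAPK3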
# [2] = target: SRSF protein kinase 3 (Homo sapiens) (UniProt Q9UPE1); conditions: at 0.1 µM
# [3] = target: SRSF protein kinase 3 (Homo sapiens) (UniProt Q9UPE1); conditions: at 1 µM
# [4] = target: Mitogen-activated protein kinase 14 (Homo sapiens) (UniProt Q16539); conditions: at 0.1 µM
# Mitogen-activated protein kinase 14 (Homo sapiens), sequence (Q16539 whole entry): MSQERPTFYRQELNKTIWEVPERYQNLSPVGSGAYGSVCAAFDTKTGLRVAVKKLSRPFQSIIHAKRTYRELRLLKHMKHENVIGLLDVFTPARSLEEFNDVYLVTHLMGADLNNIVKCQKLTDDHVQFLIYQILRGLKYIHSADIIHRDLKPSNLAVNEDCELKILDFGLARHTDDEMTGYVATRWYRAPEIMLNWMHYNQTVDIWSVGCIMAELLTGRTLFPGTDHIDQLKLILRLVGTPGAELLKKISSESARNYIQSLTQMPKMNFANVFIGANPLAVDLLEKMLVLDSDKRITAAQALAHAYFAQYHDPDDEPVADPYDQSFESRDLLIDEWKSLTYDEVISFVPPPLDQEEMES
# [5] = target: Mitogen-activated protein kinase 14 (Homo sapiens) (UniProt Q16539); conditions: at 1 µM
# [6] = target: Mitogen-activated protein kinase 11 (Homo sapiens) (UniProt Q15759); conditions: at 0.1 µM
# Mitogen-activated protein kinase 11 (Homo sapiens), sequence (Q15759 whole entry): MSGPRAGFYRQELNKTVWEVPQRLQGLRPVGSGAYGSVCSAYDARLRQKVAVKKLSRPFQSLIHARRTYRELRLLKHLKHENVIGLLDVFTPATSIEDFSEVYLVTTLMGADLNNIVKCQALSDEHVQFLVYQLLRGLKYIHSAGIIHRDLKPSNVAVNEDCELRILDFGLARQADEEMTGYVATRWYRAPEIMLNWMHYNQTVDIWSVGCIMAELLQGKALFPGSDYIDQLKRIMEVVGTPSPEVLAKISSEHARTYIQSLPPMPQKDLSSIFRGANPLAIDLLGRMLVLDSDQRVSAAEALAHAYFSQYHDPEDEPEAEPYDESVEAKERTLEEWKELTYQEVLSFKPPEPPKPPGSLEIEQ
# [7] = target: Mitogen-activated protein kinase 11 (Homo sapiens) (UniProt Q15759); conditions: at 1 µM
# [8] = target: T1, Mitogen-activated protein kinase 13 (Homo sapiens) (UniProt O15264); conditions: at 0.1 µM
# T1 sequence (whole entry): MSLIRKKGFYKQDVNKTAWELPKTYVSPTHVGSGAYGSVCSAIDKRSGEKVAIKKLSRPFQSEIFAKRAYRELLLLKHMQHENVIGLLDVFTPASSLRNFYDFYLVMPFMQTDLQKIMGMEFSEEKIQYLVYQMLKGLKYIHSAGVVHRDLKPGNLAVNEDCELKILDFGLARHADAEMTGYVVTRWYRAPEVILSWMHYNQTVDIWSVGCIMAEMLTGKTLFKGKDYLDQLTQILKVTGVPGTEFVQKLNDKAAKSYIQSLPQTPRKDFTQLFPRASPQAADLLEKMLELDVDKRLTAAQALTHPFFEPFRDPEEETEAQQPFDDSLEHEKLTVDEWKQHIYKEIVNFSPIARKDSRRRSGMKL
# [9] = target: T1, Mitogen-activated protein kinase 13 (Homo sapiens); conditions: at 1 µM
# [10] = target: T2, Mitogen-activated protein kinase 12 (Homo sapiens) (UniProt P53778); conditions: at 0.1 µM
# T2 sequence (whole entry): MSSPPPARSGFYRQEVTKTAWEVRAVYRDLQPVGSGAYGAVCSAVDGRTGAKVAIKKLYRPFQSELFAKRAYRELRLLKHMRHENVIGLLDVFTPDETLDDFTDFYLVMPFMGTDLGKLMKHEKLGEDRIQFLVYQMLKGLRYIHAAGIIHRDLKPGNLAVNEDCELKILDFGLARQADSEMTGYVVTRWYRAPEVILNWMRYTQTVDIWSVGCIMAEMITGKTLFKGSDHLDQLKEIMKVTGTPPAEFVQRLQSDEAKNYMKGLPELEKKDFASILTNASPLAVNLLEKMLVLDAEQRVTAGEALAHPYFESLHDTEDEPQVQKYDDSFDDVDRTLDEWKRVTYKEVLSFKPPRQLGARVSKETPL
# [11] = target: T2, Mitogen-activated protein kinase 12 (Homo sapiens); conditions: at 1 µM
# [12] = target: SRSF protein kinase 1 (Homo sapiens) (UniProt Q96SB4); conditions: at 0.1 µM
# SRSF protein kinase 1 (Homo sapiens), sequence (Q96SB4 whole entry, canonical isoform): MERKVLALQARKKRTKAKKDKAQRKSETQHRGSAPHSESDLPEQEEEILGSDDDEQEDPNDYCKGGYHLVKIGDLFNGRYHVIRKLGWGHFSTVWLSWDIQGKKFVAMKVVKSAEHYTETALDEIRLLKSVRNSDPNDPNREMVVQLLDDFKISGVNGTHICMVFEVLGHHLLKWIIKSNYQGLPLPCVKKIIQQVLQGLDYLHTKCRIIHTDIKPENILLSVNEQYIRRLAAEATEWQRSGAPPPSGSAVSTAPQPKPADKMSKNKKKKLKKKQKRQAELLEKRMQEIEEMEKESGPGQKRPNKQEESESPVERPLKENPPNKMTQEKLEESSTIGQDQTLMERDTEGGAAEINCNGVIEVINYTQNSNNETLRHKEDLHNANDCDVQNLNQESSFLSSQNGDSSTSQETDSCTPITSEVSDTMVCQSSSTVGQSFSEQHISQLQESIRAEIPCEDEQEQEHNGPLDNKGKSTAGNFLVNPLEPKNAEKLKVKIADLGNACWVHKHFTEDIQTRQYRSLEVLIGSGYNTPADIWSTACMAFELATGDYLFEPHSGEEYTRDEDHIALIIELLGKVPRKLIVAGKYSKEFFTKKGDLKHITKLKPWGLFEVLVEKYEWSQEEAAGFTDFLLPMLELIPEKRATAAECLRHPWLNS
# [13] = target: SRSF protein kinase 1 (Homo sapiens) (UniProt Q96SB4); conditions: at 1 µM
# [14] = target: Phosphatidylinositol 4,5-bisphosphate 3-kinase catalytic subunit alpha isoform (Homo sapiens) (UniProt P42336); conditions: at 0.1 µM
# Phosphatidylinositol 4,5-bisphosphate 3-kinase catalytic subunit alpha isoform (Homo sapiens), sequence (P42336 whole entry, canonical isoform): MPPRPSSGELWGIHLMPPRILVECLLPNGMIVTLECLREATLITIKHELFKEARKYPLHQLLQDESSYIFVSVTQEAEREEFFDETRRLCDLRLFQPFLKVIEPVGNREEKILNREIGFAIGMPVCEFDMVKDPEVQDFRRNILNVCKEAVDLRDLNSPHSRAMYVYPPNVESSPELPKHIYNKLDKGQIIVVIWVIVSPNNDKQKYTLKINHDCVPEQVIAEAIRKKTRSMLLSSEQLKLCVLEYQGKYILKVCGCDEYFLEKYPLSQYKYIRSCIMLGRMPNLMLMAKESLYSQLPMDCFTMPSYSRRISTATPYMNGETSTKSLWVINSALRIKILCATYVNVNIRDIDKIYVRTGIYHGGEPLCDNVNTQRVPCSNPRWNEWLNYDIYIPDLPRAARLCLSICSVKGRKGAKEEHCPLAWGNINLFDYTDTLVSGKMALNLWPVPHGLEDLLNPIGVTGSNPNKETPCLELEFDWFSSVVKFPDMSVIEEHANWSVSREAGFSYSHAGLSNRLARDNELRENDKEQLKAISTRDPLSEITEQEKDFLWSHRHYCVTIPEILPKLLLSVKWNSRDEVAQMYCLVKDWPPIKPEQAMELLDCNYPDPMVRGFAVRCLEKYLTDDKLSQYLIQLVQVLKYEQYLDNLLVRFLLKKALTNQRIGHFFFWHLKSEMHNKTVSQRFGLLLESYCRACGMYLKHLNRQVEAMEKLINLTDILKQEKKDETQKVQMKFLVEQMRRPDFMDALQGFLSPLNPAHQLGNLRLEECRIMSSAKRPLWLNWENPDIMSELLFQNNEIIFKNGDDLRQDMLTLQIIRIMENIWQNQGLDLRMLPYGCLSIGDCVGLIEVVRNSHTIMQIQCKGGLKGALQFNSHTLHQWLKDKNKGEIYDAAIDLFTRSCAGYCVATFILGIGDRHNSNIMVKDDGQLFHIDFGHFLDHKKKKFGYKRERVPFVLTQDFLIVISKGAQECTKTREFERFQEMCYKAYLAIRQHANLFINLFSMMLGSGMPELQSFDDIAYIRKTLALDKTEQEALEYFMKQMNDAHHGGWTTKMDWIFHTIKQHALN
# [15] = target: Phosphatidylinositol 4,5-bisphosphate 3-kinase catalytic subunit alpha isoform (Homo sapiens) (UniProt P42336); conditions: at 1 µM
# [16] = target: T3, Phosphatidylinositol 4,5-bisphosphate 3-kinase catalytic subunit delta isoform (Homo sapiens) (UniProt O00329); conditions: at 0.1 µM
# T3 sequence (whole entry): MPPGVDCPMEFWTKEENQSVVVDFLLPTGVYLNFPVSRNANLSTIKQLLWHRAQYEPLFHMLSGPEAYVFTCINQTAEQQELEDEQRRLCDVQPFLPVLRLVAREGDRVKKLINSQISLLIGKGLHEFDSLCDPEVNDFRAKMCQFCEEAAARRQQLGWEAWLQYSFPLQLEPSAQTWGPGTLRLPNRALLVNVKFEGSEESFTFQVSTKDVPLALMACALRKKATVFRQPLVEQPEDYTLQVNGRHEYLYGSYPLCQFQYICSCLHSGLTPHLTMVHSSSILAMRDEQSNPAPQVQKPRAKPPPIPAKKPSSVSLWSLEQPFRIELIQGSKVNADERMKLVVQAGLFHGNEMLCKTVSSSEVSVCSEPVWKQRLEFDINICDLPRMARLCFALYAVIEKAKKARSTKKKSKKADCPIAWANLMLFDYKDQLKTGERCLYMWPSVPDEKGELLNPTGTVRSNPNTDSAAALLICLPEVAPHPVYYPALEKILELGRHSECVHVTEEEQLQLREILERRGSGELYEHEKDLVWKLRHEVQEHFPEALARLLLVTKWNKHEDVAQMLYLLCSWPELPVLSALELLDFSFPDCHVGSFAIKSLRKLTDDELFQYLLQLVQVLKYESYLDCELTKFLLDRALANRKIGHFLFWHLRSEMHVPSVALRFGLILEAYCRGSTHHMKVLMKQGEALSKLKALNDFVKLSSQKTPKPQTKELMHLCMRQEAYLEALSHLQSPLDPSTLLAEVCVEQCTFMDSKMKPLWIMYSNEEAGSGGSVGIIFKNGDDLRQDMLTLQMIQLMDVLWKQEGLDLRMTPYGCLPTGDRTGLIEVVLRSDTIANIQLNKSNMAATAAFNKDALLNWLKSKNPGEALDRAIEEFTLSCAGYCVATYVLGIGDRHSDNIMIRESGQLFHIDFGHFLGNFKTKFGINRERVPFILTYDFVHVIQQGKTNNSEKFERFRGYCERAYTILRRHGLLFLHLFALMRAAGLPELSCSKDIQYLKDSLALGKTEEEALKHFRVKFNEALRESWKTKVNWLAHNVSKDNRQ
# [17] = target: T3, Phosphatidylinositol 4,5-bisphosphate 3-kinase catalytic subunit delta isoform (Homo sapiens); conditions: at 1 µM
# [18] = target: Phosphatidylinositol 4-kinase beta (Homo sapiens) (UniProt Q9UBF8); conditions: at 0.1 µM
# Phosphatidylinositol 4-kinase beta (Homo sapiens), sequence (Q9UBF8 2-816 limits assumed): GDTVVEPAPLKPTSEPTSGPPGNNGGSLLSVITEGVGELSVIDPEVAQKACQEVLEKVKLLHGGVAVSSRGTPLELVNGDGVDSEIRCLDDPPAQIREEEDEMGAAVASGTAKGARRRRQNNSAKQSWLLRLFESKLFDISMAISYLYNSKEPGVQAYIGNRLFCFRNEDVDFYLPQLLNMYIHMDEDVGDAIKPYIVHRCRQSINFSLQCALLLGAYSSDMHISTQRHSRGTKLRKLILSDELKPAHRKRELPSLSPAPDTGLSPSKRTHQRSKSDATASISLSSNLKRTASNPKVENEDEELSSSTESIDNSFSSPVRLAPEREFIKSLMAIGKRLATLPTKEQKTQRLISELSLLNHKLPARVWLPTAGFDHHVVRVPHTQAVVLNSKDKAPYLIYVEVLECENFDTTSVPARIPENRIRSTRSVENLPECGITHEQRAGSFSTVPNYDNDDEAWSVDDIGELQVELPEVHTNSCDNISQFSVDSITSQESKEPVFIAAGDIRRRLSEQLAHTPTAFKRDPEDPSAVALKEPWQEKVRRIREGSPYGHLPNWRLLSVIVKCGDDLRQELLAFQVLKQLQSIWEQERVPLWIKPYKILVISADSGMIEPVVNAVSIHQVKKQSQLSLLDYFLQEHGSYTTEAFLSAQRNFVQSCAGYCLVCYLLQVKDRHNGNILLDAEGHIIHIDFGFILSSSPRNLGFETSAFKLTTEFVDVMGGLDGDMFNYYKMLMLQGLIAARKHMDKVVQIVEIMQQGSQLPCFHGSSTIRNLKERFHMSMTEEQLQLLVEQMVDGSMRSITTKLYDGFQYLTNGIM
# [19] = target: Phosphatidylinositol 4-kinase beta (Homo sapiens) (UniProt Q9UBF8); conditions: at 1 µM
# [20] = target: Sphingosine kinase 1 (Homo sapiens) (UniProt Q9NYA1); conditions: at 0.1 µM;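 further: mean percent inhibition of SPHK1 activity, measured within the GSK PKIS screening panel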
# Sphingosine kinase 1 (Homo sapiens), sequence (Q9NYA1 whole entry): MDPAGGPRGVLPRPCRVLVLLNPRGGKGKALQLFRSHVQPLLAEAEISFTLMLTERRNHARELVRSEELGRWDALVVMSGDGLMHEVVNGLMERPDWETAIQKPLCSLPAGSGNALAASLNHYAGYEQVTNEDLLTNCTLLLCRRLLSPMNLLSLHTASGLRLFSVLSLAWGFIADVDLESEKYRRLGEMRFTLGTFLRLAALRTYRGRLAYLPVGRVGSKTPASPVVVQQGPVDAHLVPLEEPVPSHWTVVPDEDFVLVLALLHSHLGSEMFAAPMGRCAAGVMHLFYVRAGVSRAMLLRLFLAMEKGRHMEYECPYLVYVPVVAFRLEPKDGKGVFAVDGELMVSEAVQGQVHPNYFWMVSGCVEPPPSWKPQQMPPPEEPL
# SRSF protein kinase 3 (Homo sapiens), sequence (Q9UPE1 whole entry): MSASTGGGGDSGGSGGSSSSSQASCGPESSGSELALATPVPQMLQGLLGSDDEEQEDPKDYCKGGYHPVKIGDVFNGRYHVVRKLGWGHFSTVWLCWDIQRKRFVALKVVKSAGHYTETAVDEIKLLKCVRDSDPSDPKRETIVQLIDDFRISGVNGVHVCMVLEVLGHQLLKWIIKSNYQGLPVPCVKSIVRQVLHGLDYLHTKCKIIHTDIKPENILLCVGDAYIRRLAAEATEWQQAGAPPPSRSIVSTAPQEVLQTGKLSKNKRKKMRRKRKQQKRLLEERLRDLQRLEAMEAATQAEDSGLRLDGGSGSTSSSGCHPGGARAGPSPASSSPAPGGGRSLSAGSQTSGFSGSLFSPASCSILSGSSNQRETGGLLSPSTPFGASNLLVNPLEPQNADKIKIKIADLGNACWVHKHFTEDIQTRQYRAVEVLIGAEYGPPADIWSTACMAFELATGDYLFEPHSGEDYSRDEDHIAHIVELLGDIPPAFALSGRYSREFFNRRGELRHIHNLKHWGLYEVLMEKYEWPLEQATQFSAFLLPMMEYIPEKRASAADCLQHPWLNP
# Mitogen-activated protein kinase 3 (Homo sapiens), sequence (P27361 whole entry): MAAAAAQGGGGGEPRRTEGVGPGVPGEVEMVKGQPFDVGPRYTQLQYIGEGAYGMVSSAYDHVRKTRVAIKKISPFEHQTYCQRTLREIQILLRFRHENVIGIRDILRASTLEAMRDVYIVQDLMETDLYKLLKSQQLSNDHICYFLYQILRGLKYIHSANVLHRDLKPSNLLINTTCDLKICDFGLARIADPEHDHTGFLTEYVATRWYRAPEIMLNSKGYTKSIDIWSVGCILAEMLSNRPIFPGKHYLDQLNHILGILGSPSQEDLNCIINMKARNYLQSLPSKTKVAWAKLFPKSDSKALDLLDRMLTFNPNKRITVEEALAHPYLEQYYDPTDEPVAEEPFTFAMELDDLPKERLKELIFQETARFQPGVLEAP
Structure (SMILES),inhibition [1] [%],inhibition [2] [%],inhibition [3] [%],inhibition [4] [%],inhibition [5] [%],inhibition [6] [%],inhibition [7] [%],inhibition [8] [%],inhibition [9] [%],inhibition [10] [%],inhibition [11] [%],inhibition [12] [%],inhibition [13] [%],inhibition [14] [%],inhibition [15] [%],inhibition [16] [%],inhibition [17] [%],inhibition [18] [%],inhibition [19] [%],inhibition [20] [%]
COc1ccc2[nH]c3c4[nH]c5ccc(OC)cc5c4c4c(c3c2c1)C(=O)NC4=O,6.91,1.23,18.3,4.65,10.8,3.15,7.66,0.8,2.74,4.16,1.03,-1,6.5,6.77,14.6,4.48,10.1,-1.55,-0.12,-3.65
CCCN1CCC(c2ccc(Nc3nc(Nc4cc(F)ccc4C(N)=O)c4cc[nH]c4n3)c(OC)c2)CC1,13.1,0.67,25.4,1.69,11.7,6.28,14.3,0.03,5.13,1.44,2.82,-0.15,12.7,3.82,3.17,2.18,13.3,-9.61,-8.79,-0.97
CCn1c(-c2nonc2N)nc2c(C#CC(C)(C)O)nc(OC[C@H](N)c3ccccc3)cc21,2.26,3.21,-2.11,4.73,7.11,3.41,4.89,1.8,1.9,2.38,3.95,-2.57,-1.89,1.03,1.06,0.44,1.52,-2.33,0.6,0.65
COC(=O)Nc1nc2ccc(Oc3ccc(NC(=O)Nc4cccc(Cl)c4)cc3)cc2[nH]1,-0.19,-1.41,1.25,7.99,12,3.94,8.82,0.49,-0.38,0.03,0.02,-2.58,-2.98,-0.11,4.1,-0.7,3.93,3.19,-4.1,1.12
COc1ccc(-c2oc3ncnc(N)c3c2-c2ccc(NC(=O)Nc3cc(C(F)(F)F)ccc3F)cc2)cc1,4.66,2.74,48.7,4.62,30.4,5.32,37.8,1.95,15.3,-3.37,17.6,1.18,34.5,2.34,20.6,2.28,22.4,6.88,5.84,0.16
CC1=C(C(=O)Nc2cc(Cl)c3[nH]ncc3c2)C(c2ccc(C(F)(F)F)cc2)CC(=O)N1 (stereo not given),21.8,-1.32,-2.71,-3.41,6.81,1.37,2.31,0.32,4.12,2.56,2.49,-1.04,-1.39,2.86,6.37,1.38,4.61,3.72,1.77,6.22
Fc1ccc(-c2nn3ncccc3c2-c2ccnc(Nc3ccc4c(c3)OCCO4)n2)cc1,11.3,-0.97,-1.91,72,92.8,48.6,78.7,3.53,6.19,2.92,4.06,-3.43,-6.44,3.44,6.99,3.64,9.87,-5.48,-0.74,1.29
CCn1c(-c2nonc2N)nc2c(C#CC(C)(C)O)ncc(OC3CCNCC3)c21,4.59,2.87,-1.64,8.8,11.3,1.59,7.19,1.55,2.9,2.41,3.11,-3.24,-2.54,2.27,1.82,-0.02,0.63,4.47,0.66,-1.2
COc1ccc(CNC(=O)c2ccc(-c3cc(-c4nnc(C)o4)ccc3C)cc2)cc1,1.53,2.42,6.02,19.4,66.6,10.1,46.3,1.25,2.3,0.94,2.59,2.79,9.14,0.29,-1.87,-0.28,-2.1,3.82,0.88,1.51
CS(=O)(=O)CCNCc1ccc(-c2ccc3ncnc(Nc4ccc(OCc5ccccc5)c(C(F)(F)F)c4)c3c2)o1,3.07,-3,-1.24,5.55,2.96,4.3,5.41,3.67,2.13,2.6,2.8,-2.41,-1.93,4.02,4.89,0.55,2.2,-0.29,1.06,0.51
CNC(=O)c1cccc(C#Cc2cncnc2Nc2ccc(OCc3cccc(F)c3)c(Cl)c2)c1,0.63,-4.28,-0.55,-0.67,3.2,1.64,1.73,-0.77,-0.49,0.07,-0.21,-1.88,0.32,0.38,-2.56,0.74,-1.1,1.78,1.45,0.36
CS(=O)(=O)CCNCc1coc(-c2ccc3ncnc(Nc4ccc(OCc5ccccc5)cc4)c3c2)c1,4.16,0.59,-0.06,3.52,5.25,1.13,5.1,1.6,1.56,1.93,3.41,-2.53,-3.45,2.17,3.25,0.39,0.49,-2.05,-3.75,4.73
CCN(CC)S(=O)(=O)c1ccc(OC)c(Nc2ncc(-c3ccccc3)o2)c1,4.26,0.09,0.88,1.78,1.27,3.74,4.45,-0.22,-0.16,-2.06,0.41,1.34,2.14,-0.56,-2.02,-0.81,-1.28,1.63,0.66,0.47
Fc1ccc(-c2nn3ccccc3c2-c2ccncc2)cc1,0.82,-2.15,1.26,41.4,81.2,7.33,38.7,-0.3,0.46,1.66,1.62,-2.12,-2.82,0.14,1.14,0.32,2.31,-1.2,1.37,-0.49
Fc1ccc(-c2cc(-c3c[nH]nc3-c3ccccn3)ccn2)cc1,4.81,-1.32,1.09,5.14,37,5.12,12.5,-1,3.97,2.24,3.28,-0.82,1.31,4.44,3.51,2.06,3.22,-6.09,-0.81,1.6
COc1ccc(-c2cc(-c3c[nH]nc3-c3ccccn3)ccn2)cc1,8.82,-0.83,0.75,7.92,37.2,4.7,14.1,2.12,4.1,4.31,2.33,-1.02,2.7,3.47,1.91,-0.37,0.72,2.38,2.14,1.57
COc1cc2ncn(-c3cc(OCc4ccccc4C(F)(F)F)c(C(=O)N(C)C)s3)c2cc1OC,-0.07,-2.08,-1.83,7.43,1.82,-4.05,1.82,-0.21,0.14,0.9,0.94,-1.25,-2.46,0.78,1.16,0.51,2.3,2.07,0.96,2.3
CCn1c(-c2nonc2N)nc2ccccc21,1.82,2.33,1.24,1.01,4.34,3.58,4.06,2.36,3.3,0.66,1.22,-2.61,-2.83,3.75,1.82,3.37,3.25,7.06,0.95,0.28
CCOc1ccc2c(-c3ccnc(Nc4cccc(C(F)(F)F)c4)n3)cnn2n1,2.69,-2.63,1.62,3.75,1.48,5.24,2.69,1.99,0.75,0.81,0.81,-3.06,-3.22,2.25,3.21,-0.36,0.32,-2.42,-0.91,0.68
